This note sets out measurements from PubChem BioAssay AID463173 (ICCB-Longwood Screening Facility, Harvard Medical School, 2010).

SMILES strings stand for the structures. The campaign covered roughly 52,000 compounds. About 1,700 (3.3%) were called active. The full list was thinned out, with actives kept by preference. Unmarked numbers belong to inactive results. No stated cut-off is given here; in the data, active means survival mostly below about 52% (no sharp cut-off); inactive means mostly above about 56%.

The test system of the assay is Wild type. Put plainly: growth inhibition of S. aureus wild type versus tarO mutant, primary screen, teichoic acid synthesis inhibitors, RN4220, OD600 (AID 463173). The note with it: S. aureus RN4220 wild type/DeltatarO growth, OD600, 18 h, stronger effect = lower value, screened at 18.75 µg/mL (by protocol).
For `COc1ccc(CCNc2nc(-c3ccc(F)cc3)cc(C(F)(F)F)n2)cc1OC`, the survival is 142%.

For the compound `Cc1ccc(C)c(Nc2ncnc3c2cnn3-c2ccc(F)cc2)c1`, the survival was -3% (active).

In the case of `CCCCC1CCC(C(=O)N2CC(=O)Nc3ccc(F)cc3C2c2ccc(F)cc2)CC1` (configuration not stated), the survival is 77%.

Consider `Cc1nnc(SCCCN2C(=O)c3ccccc3C2=O)o1`, for which the survival is 105%.

Turning to `COc1cc(OC)cc(-c2nc(-c3ccc4c(c3)[nH]c(=O)n4C)no2)c1`, the survival was 73%.

For the compound `CCOC(=O)c1c(C)[nH]c(C)c1S(=O)(=O)N(C)CC(=O)Nc1cc(Cl)ccc1OC`, the survival is 128%.

`Cc1ccc(CNC(=O)c2c[nH]n3c(=O)c(Cc4ccc(Cl)cc4)c(C)nc23)cc1`: the survival is -14% (active).

In the case of `COc1ccc(NC(=O)[C@H](Cc2ccccc2)N2Cc3ccccc3C2=O)cc1OC`, the survival is 94%.

Turning to `Fc1ccc(C(NCCc2ccccc2)c2nnc(-c3ccccc3Cl)o2)cc1` (configuration not stated), the survival was 94%.

Regarding `COc1ccccc1NC(=O)c1sc2nc(C)c(C(=O)Nc3ccc(C)cc3C)c(-c3ccco3)c2c1N`, the survival was 73%.

As for `Clc1ccc(-c2nnn3c2nc(N2CCCCC2)c2ccccc23)cc1`, the survival is 45%.

Turning to `CCCCOc1ccc(CNC(=O)c2cnc3sc(N4CCC(C)CC4)nn3c2=O)cc1`, the survival was 127%.

Regarding `Cc1c(Cl)cccc1NC(=O)c1ccc2snnc2c1`, the survival was 106%.

Consider `COc1ccc(CN(CCC(c2ccc3c(c2)OCO3)c2ccccc2OC)C(C)=O)cc1` (configuration not stated), for which the survival is 8% (active).

On to `COc1cc(NC(=O)CC(C)S(=O)(=O)c2ccc3c(c2)CCN3C(C)=O)cc(OC)c1OC` (configuration not stated), for which the survival is 76%.

As for `CCOC(=O)c1c(NC(=O)CCCOc2ccc(C(C)(C)C)cc2)sc2c1CCCC2`, the survival was 9% (active).

Regarding `Cc1ccc(-c2nc(C)c(CCNS(=O)(=O)c3ccc(F)c(C(F)(F)F)c3)s2)cc1`, the survival was -6% (active).

Take `CCc1ccccc1NC(=O)Cn1c(=O)ccc2cc(S(=O)(=O)N3CCCC3)ccc21`: the survival was 64%.

`COc1ccc(OCc2nnc(-c3ccccc3)o2)cc1`: the survival is 106%.

In the case of `COc1ccccc1NC(=O)CN(c1ccc(C(C)C)cc1)S(=O)(=O)c1c(C)noc1C`, the survival is 88%.

Turning to `Fc1ccc(-c2ccc(NCc3ccccc3)nn2)cc1`, the survival is 119%.

Regarding `CC1CCN(c2nc3ccc(C(=O)N4CCN(c5ccccc5)CC4)cc3s2)CC1`, the survival is 64%.

As for `Cc1cccc2c1-c1sc(C(=O)N(C)c3cccc(Cl)c3)cc1CO2`, the survival was 0% (active).

For the compound `Cc1cc(NC(=O)C(C)(C)Oc2ccc(Cl)cc2)cc(-c2nc3ncccc3o2)c1O`, the survival was 92%.

Turning to `Cc1cc(OCC(=O)NCC2(N3CCN(C)CC3)CCCCC2)cc(C)c1Cl`, the survival is 80%.

As to `COC(=O)c1cnc(N2CCN(c3ccccc3F)CC2)c2ccccc12`, the survival was 93%.

Consider `COc1ccc(CNC(=O)Cc2c(C(=O)O)c(C)cn2C)cc1`, for which the survival is 83%.

As to `Cc1cccc(-c2nnc(SCC(=O)N3CCCc4ccccc43)o2)c1`, the survival is 5% (active).

`CC1CCCCN1CCCNC(=O)c1ccc2c(c1)sc1nc(-c3ccc(F)cc3)cn12` (configuration not stated): the survival is 26%.

Regarding `O=C(CSc1c2c(nc3cc(Cl)ccc13)CCCC2)N1CCN(c2ccccc2F)CC1`, the survival is 69%.

Turning to `CCN(c1ccccc1)S(=O)(=O)c1cc(C(=O)Nc2ccc(Br)cc2)ccc1F`, the survival was 1% (active).

As for `O=C(NCCc1ccccc1)c1ccc2nc(CCc3ccccc3)oc2c1`, the survival is 0% (active).

On to `COc1ccc(NC(=O)CN2C(=O)CC(c3ccc(C)c(C)c3)=Nc3ccccc32)cc1OC`, for which the survival is 76%.

For `Cc1ccc(-c2nn(CC(=O)NC3CCCC3)c3c2cnc2ccc(F)cc23)cc1C`, the survival is 74%.

With `COc1ccc(-c2n[nH]c3c2C(c2ccc(Cl)cc2Cl)NC3=O)cc1` (configuration not stated), the survival was 0% (active).

`Cc1cccc(N2CCN(c3cc(C)nc4c(-c5ccc(Cl)cc5)c(C)nn34)CC2C)c1` (configuration not stated): the survival is 74%.

For the compound `CCN1CCC(N(Cc2cccc(OC)c2)C(=O)Nc2cccc(C(F)(F)F)c2)CC1`, the survival is 66%.

With `CCc1ccc(NS(=O)(=O)c2ccc3[nH]cc(C(=O)NC4CCCC4)c(=O)c3c2)cc1`, the survival is 9% (active).

Consider `COc1ccc(NC(=O)CSc2ccc(-c3cccs3)nn2)cc1`, for which the survival is 89%.

Take `O=C(CSc1nc2ccccc2c(=O)n1-c1ccccc1)N1CCOCC1`: the survival was 104%.

On to `COc1cc(NC(=O)Cc2c(C(=O)O)c(C)cn2C)cc(OC)c1`, for which the survival was 99%.

Regarding `O=C1CC2CCCC(CN1)N2CC(=O)NCc1ccco1` (configuration not stated), the survival was 104%.

On to `COc1ccc(-n2ccnc2SCC(=O)Nc2ccc(F)cc2F)cc1`, for which the survival was 143%.

With `O=C(CC1N=C2c3ccccc3N=C(SCC(=O)Nc3ccccc3F)N2C1=O)NCc1cccs1` (configuration not stated), the survival is 73%.

Turning to `CCC(=O)Nc1ccc(-c2nc3ncccc3o2)cc1C`, the survival was 85%.

Take `Cc1cc(OCC(=O)Nc2cc(-c3nc4ncccc4o3)ccc2C)ccc1Cl`: the survival is 88%.

Regarding `Cc1cccc(NC(=O)C(=O)c2cc(C)n(-c3ccccc3)c2C)c1C`, the survival was 79%.

As to `CC(=O)N1CCC(N(Cc2ccc(C)o2)C(=O)Nc2ccccc2F)CC1`, the survival is 85%.

On to `COCCNC(=O)CCCn1c(SCC(=O)Nc2cccc(C)c2)nc2c(sc3ccccc32)c1=O`, for which the survival was 86%.

Consider `COc1ccccc1CCNC(=O)C(C)Sc1nc(-c2ccccc2)cc(C(F)(F)F)n1` (configuration not stated), for which the survival was 53%.

As for `CN1CCN(CC(=O)Nc2ccc(C(=O)NCC3CCCO3)cc2)CC1` (configuration not stated), the survival was 108%.

On to `Cn1cc(S(=O)(=O)N2CCCCC2)cc1C(=O)NCc1ccc(Cl)cc1`, for which the survival was 88%.

On to `CCN(Cc1ccccc1)C(=O)c1cc2c(s1)-c1c(C)cccc1OC2`, for which the survival is 71%.

As to `Cn1nnnc1SCCNCc1ccccc1OCc1ccc(Cl)cc1Cl`, the survival is 56%.

With `Cc1ccc(Cl)cc1N1CCN(CCNC(=O)Nc2ccc(Cl)cc2)CC1`, the survival is -6% (active).

For the compound `Cc1ccc(NC(=O)c2cc(-c3ccc4c(c3)OCO4)on2)cc1`, the survival is 105%.

Consider `CCCc1nc2ccccc2n1CC(O)COc1ccccc1` (configuration not stated), for which the survival was 103%.

For `Cc1c(Cl)cccc1-n1ncc(C(=O)Nc2ccc(F)cc2F)c1C1CCN(C(=O)OC(C)(C)C)CC1`, the survival was 71%.

Consider `Cc1ccccc1-c1nnc(NC(=O)CC(C)C)s1`, for which the survival is 116%.

Take `Cc1ccccc1OCC(=O)OC1CCCN(C)C1` (configuration not stated): the survival was 90%.

Regarding `CCC(C)NC(=O)c1cc2n(n1)CCCN(Cc1ccc(C)cc1)C2=O` (configuration not stated), the survival is 88%.

Turning to `COc1ccc(-c2cc(C(=O)Nc3sc4c(c3C#N)CCCC4)no2)cc1OC`, the survival is 80%.

Turning to `Oc1ccc(NCc2ccccc2OCc2ccccc2)cc1`, the survival was 100%.

Consider `Cc1c(-c2nc(-c3ccc4c(c3)OCO4)no2)nnn1-c1ccc(C(C)C)cc1`, for which the survival is 73%.

Turning to `CCc1ccc(NC(=O)Cc2c(C(=O)O)c(C)cn2C)cc1`, the survival is 76%.

Take `COc1cccc(NC(=O)CSc2ncc3c(n2)-c2ccc(Cl)cc2N(C)S3(=O)=O)c1`: the survival is 10% (active).

On to `COc1ccccc1OC(C)C(=O)N1CCC(c2nc3ccccc3s2)CC1` (configuration not stated), for which the survival is -2% (active).

Consider `CCOC(=O)c1ccc(NC(=O)CC2Nc3cccc4cccc(c34)NC2=O)cc1` (configuration not stated), for which the survival was -13% (active).

Regarding `COc1ccc(C2(CNC(=O)C(=O)Nc3ccc(C)c(Cl)c3)CCCC2)cc1OC`, the survival is 83%.

Turning to `CCCCN1CC(c2nc3ccccc3n2CCCCOc2ccccc2C)CC1=O` (configuration not stated), the survival was 15% (active).

As for `Cc1ccc(N2CCN(Cc3nnc(-c4ccccc4F)o3)CC2)c(C)c1`, the survival was 15% (active).

Regarding `COC(=O)c1cc2oc3ccccc3c2n1Cc1ccc(Cl)cc1`, the survival is 21%.

As for `Cn1nc(-c2ccc(N3CCCCC3)c(NC(=O)c3ccc(Cl)cc3)c2)c2ccccc2c1=O`, the survival is 80%.

For the compound `N#C/C(=C\c1ccccc1)C(=O)Nc1sc2c(c1C(N)=O)CCC2`, the survival is 75%.

Regarding `Cc1ccc(-n2ncc3c(Nc4cccc(C)c4C)ncnc32)cc1`, the survival was 78%.

Take `CCOc1ccc(C2C(=O)N(C3CCCCCC3)CC(=O)N2Cc2ccccc2)cc1OC` (configuration not stated): the survival was 75%.

On to `COc1ccc(Nc2nc(N)nc(CSc3nc4ccccc4s3)n2)cc1`, for which the survival is 35%.

Consider `CCc1ccccc1NC(=O)c1cc(S(=O)(=O)N2CCCC2)cn1C`, for which the survival was 84%.

With `CCCCn1c(Cc2ccccc2)nnc1SCC(=O)NC`, the survival was 104%.

Take `CCn1c2ccccc2c2cc(CN3CCN(Cc4ccc(Br)cc4)CC3)ccc21`: the survival was 3% (active).

Regarding `CCC1CN(S(=O)(=O)c2cc(-c3cc(C)no3)ccc2OC)c2cc(C)ccc2O1` (configuration not stated), the survival was 120%.

On to `Cc1ccc(C)c(N2CCN(S(=O)(=O)c3cc(-c4cc(C)no4)ccc3C)CC2)c1`, for which the survival is 73%.

For `CN(C(=O)CSc1nc2ccc(NC(=O)c3cccs3)cc2s1)c1ccccc1`, the survival is 77%.

`O=C(CSc1ncc2c(n1)-c1ccccc1N(Cc1ccccc1)S2(=O)=O)Nc1ccccc1`: the survival is -6% (active).

Consider `O=C(NCCc1nc2ccccc2n1Cc1ccccc1F)c1ccc(F)cc1`, for which the survival was 82%.

With `CCCCCc1ccc(-c2ccc(C(=O)Oc3ccc(C(=O)OC)cc3)cc2)nc1`, the survival was 74%.

Regarding `O=C(CCn1cnc2onc(-c3ccc(F)cc3)c2c1=O)N1CCN(c2ccccc2)CC1`, the survival was 75%.

Turning to `CC(C)c1ccc(NC(=O)CSC2=Nc3ccccc3C3=NC(CC(=O)NCc4ccc(F)cc4)C(=O)N23)cc1` (configuration not stated), the survival is 73%.

Turning to `CCOC(=O)c1cc(-c2ccccc2)n(-c2cccc(C(=O)Nc3cccc(F)c3)c2)c1C`, the survival is 131%.

`COc1ccc(COC(=O)c2[nH]c3c(c2C)C(=O)CC(c2ccc(OC)c(OC)c2)C3)cc1` (configuration not stated): the survival is 92%.

For the compound `COc1ccc(CNC(=O)CCc2c(C)nn(-c3ccc(N4CCCCC4)nn3)c2C)c(OC)c1`, the survival is 64%.

Turning to `COC(=O)c1sccc1S(=O)(=O)N(CC(=O)NCc1ccc(F)cc1)c1ccc(C)c(C)c1`, the survival was 76%.
